Assay [1] in a line: qHTS assay for small molecule agonists of the p53 signaling pathway (AID 651631; calls by dose curve; further: nearly all actives have a fitted effect of over 15% in size; further: potency means the concentration at half of the fitted maximal effect). The method, boiled down:
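Readout was fluorescence from the LiveBLAzer FRET substrate, applied for 2 h at room temperature after 16 h compound exposure at 37 °C. Cells were the p53RE-bla HCT-116 line, with beta-lactamase driven by p53 response elements.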

The nature of assay [2]: qHTS assay for small molecules that induce genotoxicity in human embryonic kidney cells expressing luciferase-tagged ATAD5 (AID 651632). Further: nearly all actives have a fitted effect of over 15% in size. Further: potency means the concentration at half of the fitted maximal effect. The method, boiled down: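 Genotoxicity read-out via ATAD5-luciferase: HEK293T cells, 16 hr compound incubation at 37C, Amplite detection.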
A general note: qHTS replaces the single test concentration by a dilution series.

Assay [3] in a line: qHTS assay for small molecule agonists of the p53 signaling pathway - cell viability (AID 651633; calls by dose curve; further: nearly all actives have a fitted effect of over 30% in size; further: potency means the concentration at half of the fitted maximal effect). In a few lines:
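p53RE-bla cells were treated with compound for 16 hours at 37 C. Cytotoxicity was then measured as CellTiter-Glo luminescence after 30 min at room temperature.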

Assay [4] is described as follows: qHTS assay for small molecule disruptors of the mitochondrial membrane potential (AID 720635). Further: potency means the concentration at half of the fitted maximal effect. The method, boiled down:
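HepG2 cells exposed to compound 1 hr at 37C, then Mito-MPS dye 30 min. Ratio read of aggregate (540/590 nm) versus monomer (490/535 nm) fluorescence.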

The nature of assay [5]: qHTS assay to test for compound auto fluorescence at 590 nm (red) in HepG2 cells (AID 720674). Further: potency means the concentration at half of the fitted maximal effect. In a few lines:
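Fluorescence at 590 nm emission following 540 nm excitation was recorded from HepG2 wells one hour after compound transfer, with DMSO-only wells as vehicle and Rose Bengal sodium equivalency as the scale.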

Assay [6] is described as follows: qHTS assay to test for compound auto fluorescence at 460 nm (blue) in HEK293 cells (AID 720678). In a few lines:
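HEK293, 2,000 cells/well, 10% dialyzed FBS; attach 4-5 hr 37C; pin compound or DMSO; o/n 37C/5% CO2; fluorescence 405/460 nm; triamterene-equivalent units.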

Assay [7] in a line: qHTS assay to test for compound auto fluorescence at 590 nm (red) in HEK293 cells (AID 720679). Further: potency means the concentration at half of the fitted maximal effect. In a few lines:
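Intensity at 540nm excitation and 590nm emission is reported as Rose Bengal sodium-equivalent autofluorescence. Measurements followed overnight exposure (37C, 5% CO2) of HEK293 cells, 2,000 per well, to 23 nL compound.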

Assay [8] is described as follows: qHTS assay for small molecules that induce genotoxicity in human embryonic kidney cells expressing luciferase-tagged ATAD5 - cell viability (AID 651634; calls by dose curve; further: nearly all actives have a fitted effect of over 25% in size). The method, boiled down: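 Live-cell protease activity (CellTiter-Fluor, fluorescence) indicates viability. HEK293T cells with luciferase-tagged ATAD5; 15.5 hr compound treatment at 37C.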
The nature of assay [9]: qHTS assay for small molecule disruptors of the mitochondrial membrane potential - cell viability (AID 720634; calls by dose curve;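 further: human HepG2 liver cancer cells; series mostly up to about 83 µM; nearly all actives have a fitted effect of over 20% in size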). In a few lines:
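Human hepatoma HepG2 cells were treated for 1 hr with test chemicals, then given m-MPI dye and CellTiter-Glo. Cell viability reflects luminescence proportional to cellular ATP.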

Assay [10] is described as follows: qHTS assay to test for compound auto fluorescence at 535 nm (green) in HepG2 cells (AID 720675). Further: potency means the concentration at half of the fitted maximal effect.

“And” between values parts separate entries of the source, which are not always exact repeats. Equal entries are not always repeated. Inconclusive results are not listed. The source holds several records for some structures; these can differ, active in one and inactive in another. The source made the active and inactive calls. Unless noted, the call rests on the fitted dose curve; in most records, active means well fitted curve in the direction sought with a large enough effect in the repeat runs; inconclusive means weak or mixed curves; inactive means no such curve, though single readings can be large; an effect the other way counts as inactive or inconclusive.
On the % scale 0 is the no-effect control and ±100 the full control effect; tags describe the fitted curve by direction and shape or compound fluorescence and quenching.

For `O=C(c1ccccc1)c1ccc(O)cc1O`, the Potency result in assay [1], in assay [2], in assay [3], in [5] and in assay [7] was “inactive” each time. Further, the Potency in assay [4] is 27.8 µM (active) and 61.1 µM (active). In addition, the result in assay [6] was inactive.
With `C=C(C)C1CC=C(C)CC1` (stereo not drawn), the Potency entry in assay [1], in assay [2], in assay [3], in assay [8], in assay [5] and in assay [7] was “inactive” in each case. Besides, the compound was classed as inactive in assay [6].
For the compound `CCOCCOCCO`, the Potency result in assay [1], in assay [2], in assay [3], in [9], in [5] and in assay [10] was “inactive” throughout. The Potency entry in [7] was “inactive”. For the same compound, the call in assay [6] was inactive.
With `c1ccc2c(c1)Oc1ccccc1S2`, the Potency entry in assay [1], in [2], in [3], in assay [5], in [10] and in [7] was “inactive” each time. For the same compound, the compound was classed as inactive in assay [6].
In the case of `CC(=O)C1(C)CC2=C(CCCC2(C)C)CC1C` (stereo not drawn), the Potency result in assay [1], in assay [2], in assay [3], in assay [5] and in assay [7] was “inactive” throughout. Further, the outcome in assay [6] was inactive.
`CCCCNS(=O)(=O)c1ccccc1`: the Potency result in assay [1], in [2], in assay [3], in assay [9], in assay [5] and in assay [10] was “inactive” in each case. Besides, the Potency result in assay [7] was “inactive”. In addition, the Potency in assay [4] is 48.6 µM (active). The compound was classed as inactive in assay [6].
As to `COC(C)COC(C)COC(C)CO` (stereo not drawn), the Potency entry in assay [1], in assay [2], in assay [3], in assay [9], in assay [4] and in [5] was “inactive” throughout. For the same compound, the Potency result in assay [7] is “inactive”. Also, the call in assay [6] was inactive.
Regarding `O=C=Nc1ccc(Cc2ccc(N=C=O)cc2)cc1`, the Potency entry in [1], in assay [2], in assay [3], in assay [4], in [5] and in assay [10] was “inactive” each time. For the same compound, the Potency entry in assay [7] was “inactive”. For the same compound, the call in assay [6] was inactive.
`Nc1ncn([C@@H]2O[C@H](CO)[C@@H](O)[C@H]2O)c(=O)n1`: the Potency in assay [1] is 2.11 µM (active) and 4.86 µM (active); in assay [3], 668 nM (active) and inactive. In addition, the Potency entry in assay [2], in assay [9], in assay [4], in assay [5] and in assay [7] was “inactive” throughout. The call in [6] was inactive.
`CCC(C)c1ccccc1O` (stereo not drawn): the Potency result in [2], in [3], in [9], in [5] and in [7] was “inactive” each time. The Potency in assay [4] was 54.1 µM (active) and 30.6 µM (active). Also, the outcome in assay [6] was inactive.
Take `COc1ccccc1/C=C/C=O`: the Potency result in [2], in assay [3], in assay [8], in [9], in assay [4] and in assay [5] was “inactive” in each case. In addition, the Potency result in assay [7] is “inactive”. Besides, the compound was called inactive in assay [6].
`c1ccc2cc(Nc3ccc(Nc4ccc5ccccc5c4)cc3)ccc2c1`: the Potency result in [2], in assay [3], in assay [9], in assay [4], in [5] and in assay [7] was “inactive” in each case. In addition, the compound was classed as inactive in [6].
As for `CCCC(=O)O`, the Potency entry in [2], in assay [3], in assay [9], in [4], in assay [5] and in [10] was “inactive” throughout. The Potency entry in assay [7] is “inactive”. For the same compound, the call in [6] was inactive.
`CC(C)OC(=O)C(C)(C)Oc1ccc(C(=O)c2ccc(Cl)cc2)cc1`: the Potency entry in assay [2], in assay [8], in assay [4], in [5], in assay [10] and in assay [7] was “inactive” throughout. Further, the call in assay [6] was inactive.
Consider `Cc1ccc2c(n1)Oc1ccc(C(C)C(=O)OCC(=O)N(C)C)cc1C2` (stereo not drawn), for which the Potency entry in [3], in assay [8], in assay [9], in assay [5], in [10] and in [7] was “inactive” each time. The call in assay [6] was inactive.
As to `Cc1cc2nc3c(=O)[nH]c(=O)nc-3n(C[C@H](O)[C@H](O)[C@H](O)CO)c2cc1C`, the Potency result in assay [2], in [3], in [8], in assay [5] and in assay [7] was “inactive” throughout. In addition, the Potency in assay [10] was 35.5 µM (active) [middle of 4 runs]. Further, the compound was classed as inactive in assay [6].
In the case of `O=C1OC2(c3cc(Br)c(O)c(Br)c3Oc3c2cc(Br)c(O)c3Br)c2c(Cl)c(Cl)c(Cl)c(Cl)c21`, the Potency result in [2] and in assay [9] was “inactive” in each case. Besides, the Potency in assay [3] was 54.5 µM (active); in assay [5] it was 1.41 µM (active) and 7.94 µM (active); in assay [10], 17.8 µM (active); in assay [7], 2.51 µM [fluorescent] (active) and 14.1 µM [fluorescent] (active). For the same compound, the call in assay [6] was inactive.
Turning to `NC=O`, the Potency result in [2], in assay [3], in assay [8], in assay [4], in [5] and in assay [10] was “inactive” each time. Also, the Potency entry in assay [7] is “inactive”. The call in assay [6] was inactive.
As for `c1cc(N(CC2CO2)CC2CO2)ccc1OCC1CO1` (stereo not drawn), the Potency was 13.7 µM (active) and 17.2 µM (active) in assay [2]; 68.7 µM (active) in assay [3]. The Potency entry in assay [9], in assay [4], in assay [5], in assay [10] and in assay [7] was “inactive” throughout. Also, the compound was called inactive in [6].
Regarding `CC(C(=O)O)c1cccc(C(=O)c2ccccc2)c1` (stereo not drawn), the Potency result in [1], in [9], in [4], in assay [5] and in assay [7] was “inactive” each time. The outcome in assay [6] was inactive.
Turning to `S=C(NC1CCCCC1)NC1CCCCC1`, the Potency result in [2], in [8], in assay [9], in [5], in assay [10] and in assay [7] was “inactive” in each case. In addition, in assay [4], the Potency was 53.4 µM (active) and 54.5 µM (active). For the same compound, the compound was called inactive in assay [6].
Consider `CCCCc1oc2ccccc2c1C(=O)c1cc(I)c(OCCN(CC)CC)c(I)c1`, for which the Potency result in [2], in assay [5], in [10] and in [7] was “inactive” throughout. Also, in assay [3], the Potency is 26.6 µM (active) and 48.9 µM (active). Besides, the compound was called inactive in assay [6].
`OC[C@H]1O[C@@H]2O[C@H]3[C@H](O)[C@@H](O)[C@@H](O[C@H]4[C@H](O)[C@@H](O)[C@@H](O[C@H]5[C@H](O)[C@@H](O)[C@@H](O[C@H]6[C@H](O)[C@@H](O)[C@@H](O[C@H]7[C@H](O)[C@@H](O)[C@@H](O[C@H]8[C@H](O)[C@@H](O)[C@@H](O[C@H]1[C@H](O)[C@H]2O)O[C@@H]8CO)O[C@@H]7CO)O[C@@H]6CO)O[C@@H]5CO)O[C@@H]4CO)O[C@@H]3CO`: the Potency result in assay [2], in assay [3], in assay [8], in assay [9], in assay [5] and in assay [7] was “inactive” each time. Further, the compound was classed as inactive in assay [6].
Consider `c1ccc2sc(SSN3CCOCC3)nc2c1`, for which the Potency entry in assay [2], in [3], in assay [8], in [9], in assay [5] and in [10] was “inactive” in each case. Further, the Potency entry in assay [7] was “inactive”. Also, the Potency in assay [4] was 34.3 µM (active) and 27.3 µM (active). Further, in assay [6], the compound was classed as inactive.
On to `C/C=C/C(=O)O`, for which the Potency result in assay [2], in [3], in [8], in [5], in assay [10] and in [7] was “inactive” each time. Also, the compound was classed as inactive in assay [6].
For `O=C(O)c1ccccc1Nc1cccc(C(F)(F)F)c1`, the Potency result in assay [2], in [8], in assay [9], in assay [5], in assay [10] and in assay [7] was “inactive” throughout. The Potency in assay [4] is 26.6 µM (active) and 43.3 µM (active). The result in [6] was inactive.

(Values after PubChem BioAssay (Tox21).)
